Results taken from PubChem BioAssay AID2061317 (National Center for Advancing Translational Sciences (NCATS), 2025).
Inconclusive results are not listed. Calls of active or inactive are those of the source. Calls follow the shape of the dose curve; as a rule, active = well fitted inhibition curve with a large enough effect; inconclusive = small, poorly fitted or top-dose-only effect; inactive = flat fitted curve, though single readings scatter.

Assay: Identification of antibody-drug conjugate (ADC) payloads which are substrates of ATP-binding cassette drug efflux transporters: ABCB1-HEK293-MDR-19 cell line with tariquidar
Settings: HEK293 ABCB1 (MDR-19) + tariquidar, CellTiter-Glo viability, 48 h
Description: Antibody-drug conjugates (ADCs) feature an antibody recognizing a specific protein joined to a potent toxic payload. Numerous antibody-drug conjugates have received FDA approval; however, clinical resistance arises. Resistance mechanisms include decreased expression or mutation of the antibody target, impaired payload release, or increased expression of ATP-binding cassette (ABC) efflux transporters associated with multidrug resistance. We therefore sought to characterize the interaction of ABC multidrug transporters with ADC payloads. We performed a high-throughput screen with 27 common ADC payloads using cells lines expressing ABC transporters P-glycoprotein (P-gp, encoded by ABCB1) or ABCG2 (encoded by ABCG2). Confirmatory assays were also performed using cells transfected to express P-gp, ABCG2, or MRP1 (encoded by ABCC1). Several commonly used ADC payloads were substrates of P-gp, including calicheamicin gamma1, monomethyl auristatin E, DM1, and DM4. All the pyrrolobenzodiazepines tested - SJG136, SGD-1882, SG2057, and SG3199 - were substrates of P-gp, ABCG2, and MRP1. […] These findings highlight the risk of transporter-mediated resistance with certain ADC payloads and underscore the importance of selecting payloads that evade ABC transporter recognition in future ADC development.
HEK-293 cells were transfected with empty vector (pcDNA) or vector containing the human ABCB1 (MDR-19), ABCG2 (R-5), or ABCC1 gene (MRP1) and were maintained in EMEM with 2 mg/mL G418 added to maintain transporter expression. The HeLa derivative KB-3-1 and the P-gp overexpressing KB-8-5-11 subline were maintained in DMEM; KB-8-5-11 additionally received 100 ng/mL colchicine. H460 parental cells were obtained from the Division of Cancer Treatment and Diagnosis Tumor Repository, National Cancer Institute at Frederick, MD and were cultured in RPMI. The ABCG2 expressing subline H460 MX20 was generated by selecting H460 cells in 20 nM mitoxantrone. Media in all cases was supplemented with 10% FBS and 1% penicillin-streptomycin. We explored 27 common ADC payloads, in two orthogonal, paired cell line sets-a drug selected and transfected set for each transporter--to identify substrates of the ABC transporters P-gp and ABCG2. Compounds were sourced from Levena Biopharma (San Diego, CA), Selleck Chem (Houston, TX), ChemieTek (Indianapolis, IN), or Microsource Discovery Systems (Gaylordsville, CT). Screening was performed as previously described. Briefly, cells were plated at a density of 500 cells/well in 1536 well plates with compounds added using a 1536-head pin tool (Kalypsys, San Diego CA). Cells were incubated with cytotoxic drugs and processed with CellTiter Glo reagent (Promega, Madison, WI) to determine viability after 48 hours. P-gp substrates were identified by comparing compound activity between paired sets of low-expressing (sensitive) and over-expressing (resistant) cell lines.
With `CC[C@@]1(O)C(=O)OCc2c1cc1n(c2=O)Cc2cc3ccccc3nc2-1` the Potency was 13.3 nM (active).
With `CC[C@H](C)[C@@H]([C@@H](CC(=O)N1CCC[C@H]1[C@H](OC)[C@@H](C)C(=O)N[C@H](C)[C@@H](O)c1ccccc1)OC)N(C)C(=O)[C@@H](NC(=O)[C@H](C(C)C)N(C)C)C(C)C` the Potency was 1.3 nM (active).
For `COc1cc2cc(C(=O)N3C[C@@H](CCl)c4c3cc(O)c3ccccc43)[nH]c2c(OC)c1OC`, the Potency was 1.7 nM (active).
For `COc1cccc2c1C(=O)c1c(O)c3c(c(O)c1C2=O)C[C@@](O)(C(=O)CO)CC3OC1CC(N2CCOC(OC)C2)C(O)C(C)O1` (some centres not stated), the Potency was 1.3 nM (active).
In the case of `COc1cc2cc(c1Cl)N(C)C(=O)C[C@H](OC(=O)[C@H](C)N(C)C(=O)CCC(C)(C)S)[C@]1(C)OC1[C@H](C)C1C[C@@](O)(NC(=O)O1)[C@H](OC)/C=C/C=C(\C)C2` (some centres not stated), the Potency is reported as 1.2 nM (active).
In the case of `COc1cc2cc(c1Cl)N(C)C(=O)C[C@H](OC(=O)C(C)C)[C@]1(C)O[C@H]1[C@H](C)[C@@H]1C[C@@](O)(NC(=O)O1)[C@H](OC)C=CC=C(C)C2`, the Potency is reported as 0.3 nM (active).
For `CC[C@H](C)[C@H](NC(=O)[C@H]1CCCCN1C)C(=O)N(C)[C@H](C[C@@H](OC(C)=O)c1nc(C(=O)N[C@@H](Cc2ccccc2)C[C@H](C)C(=O)O)cs1)C(C)C`, the Potency was 3.3 nM (active).
